Measured values from the supplement of paper PMC3334620.
The full ranking holds about 33,000 sequences; the median of “E-score (-0.5 to 0.5)” is about -0.016, and the highest 2% start at about 0.31. Only a selection was taken, and the highest values are over-represented in it overall.

target: Cst6 (UniProt P40535); assay: PBM E-score (8-mer binding enrichment) (E-score (-0.5 to 0.5)); higher = stronger / more preferred TF binding; settings: protein concentration: 200 nM; construct: GST-DNA-binding domain
How it was run: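 GST-tagged yeast TFs (full-length or DNA-binding domain) were made by PURExpress in vitro transcription/translation and applied at about 100-200 nM to universal all-10-mer Agilent arrays. The arrays were made double-stranded by primer extension, on fresh or once-stripped slides. Bound protein was detected with fluorescent anti-GST, and scans were normalised with masliner. Each ungapped eight-base word, pooled with its reverse complement, received an E-score (modified Wilcoxon-Mann-Whitney statistic) from the Universal PBM Analysis Suite.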

Sequence of UniProt P40535 (P40535 whole entry, the tested form may be a part): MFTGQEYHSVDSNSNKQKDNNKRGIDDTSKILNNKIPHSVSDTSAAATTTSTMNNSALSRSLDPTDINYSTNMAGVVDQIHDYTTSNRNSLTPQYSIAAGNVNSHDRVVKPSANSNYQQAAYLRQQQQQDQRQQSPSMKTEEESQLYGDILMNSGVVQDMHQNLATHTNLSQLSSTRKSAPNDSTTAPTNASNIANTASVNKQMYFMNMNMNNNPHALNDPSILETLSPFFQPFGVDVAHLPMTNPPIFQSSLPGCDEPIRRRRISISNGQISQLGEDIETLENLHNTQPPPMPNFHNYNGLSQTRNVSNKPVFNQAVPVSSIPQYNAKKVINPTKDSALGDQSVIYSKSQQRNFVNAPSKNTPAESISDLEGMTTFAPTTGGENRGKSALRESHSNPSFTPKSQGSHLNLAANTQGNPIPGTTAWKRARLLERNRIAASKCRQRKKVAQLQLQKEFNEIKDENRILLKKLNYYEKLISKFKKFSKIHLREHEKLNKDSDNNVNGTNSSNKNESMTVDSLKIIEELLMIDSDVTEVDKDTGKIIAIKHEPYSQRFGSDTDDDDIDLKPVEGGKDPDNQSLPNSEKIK

Row | Sequence | PBM E-score
1 | GCGTCACA | 0.417
2 | AAGTAACT | 0.204
3 | GTATATTA | 0.261
4 | GATATGAC | 0.273
5 | ATAATTTA | 0.304
6 | CAACACGG | 0.0445
7 | CTCCAGAC | -0.158
8 | GATTTCAA | -0.0222
9 | ACTTAGCA | -0.0634
10 | ATTACGAA | 0.305
11 | CAAAAAAG | 0.254
12 | TCACAGAA | 0.133
13 | CGGCAACG | 0.0207
14 | ATGCGGCG | 0.343
15 | CGGGCGTC | -0.0942
16 | GTTGGCTA | -0.0861
17 | CCCGGTGC | -0.264
18 | CTATTAAA | 0.192
19 | CCTAGTAA | -0.194
20 | ATTGCTCC | -0.0682
21 | ATACATCA | 0.398
22 | GTAATTTA | 0.333
23 | CTCGTCAC | 0.349
24 | CCGTAAGG | -0.113

Row | Sequence | PBM E-score
25 | AACCTTCG | 0.0222
26 | GAATGTGC | 0.07
27 | GATGATCA | 0.171
28 | ATTCTGGA | 0.122
29 | ACCTTCAA | -0.00754
30 | CACGCCGC | 0.0528
31 | GCACTCTA | -0.0783
32 | ATATTACG | 0.415
33 | CAGAACGG | -0.0224
34 | CCAAAAAA | 0.279
35 | ATGCGTCA | 0.444
36 | AACTTCCA | -0.178
37 | CAAGCGAG | -0.00525
38 | AATCGGGT | 0.191
39 | GCGTAATA | 0.296
40 | GCACGTTA | 0.0802
41 | ACGCTGCT | -0.22
42 | GGCAGGCA | -0.193
43 | ATATAAAT | 0.321
44 | AGGGCGGG | -0.0957
45 | AAATAAAA | 0.186
46 | CTGGACTA | -0.267
47 | ATCACGTC | 0.286
48 | GACTCGCC | -0.223

Row | Sequence | PBM E-score
49 | CACGGCGA | 0.21
50 | CCGTAATC | 0.0889
51 | GACTTGAA | -0.171
52 | CACAACCA | 0.124
53 | AAATCATC | 0.175
54 | CCCTAACA | 0.127
55 | AGCGGCAT | 0.273
56 | GCTAGTAA | 0.0344
57 | AAGCTTTG | -0.087
58 | TAGGCAGA | 0.0434
59 | ATCATTTA | 0.335
60 | AGAATGAG | -0.0205
61 | TATATTAA | 0.336
62 | AATAAGAG | 0.055
63 | CAGGGTGG | -0.23
64 | GCGGCGCC | 0.376
65 | AGTGAGAA | 0.149
66 | ATAAGAGA | 0.217
67 | GCACTAAC | -0.119
68 | AAGTCATA | 0.283
69 | AGTGATGA | 0.284
70 | AGATGACT | 0.0398
71 | AACGTCAG | 0.371
72 | CCGTAACG | -0.0115

Row | Sequence | PBM E-score
73 | ACATTGCA | -0.0281
74 | AGGATGTA | 0.0787
75 | AGGATGCC | 0.0165
76 | GGTGATTA | 0.206
77 | CGACGCCA | 0.00886
78 | ACGTAAAG | 0.306
79 | CCACCGAC | -0.163
80 | CACGCATA | -0.215
81 | AACGGTTG | 0.0747
82 | ATGTAAAA | 0.144
83 | ACCGTTCG | 0.0621
84 | AGCTTGGA | -0.274
85 | AGATTACC | 0.144
86 | TGGTGACA | 0.378
87 | CGCGCGGA | 0.131
88 | AATTTATC | 0.312
89 | AATAAACG | 0.157
90 | ATAAATAG | 0.135
91 | ATTGTTAC | 0.348
92 | GGCAGGAA | -0.21
93 | ACCATGAA | 0.0849
94 | GCCAACCA | -0.0975
